A selection: hits, their analogues and other compounds. The true share with any hit is near 0.84%.
PPARg SRC-1 ag: PPARgamma agonists recruiting SRC-1 coactivator, primary screen, biochemical; Peroxisome proliferator-activated receptor gamma (Homo sapiens), P37231; PPARgamma-SRC-1 coactivator recruitment biochemical assay; activation, % at 8 µM; 200,000 compounds, 0.41% hits; AID 631, 2007; in the data active = activation above about 19%;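 also: 0% = DMSO and 100% = reference agonist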
Target sequence (P37231 whole entry, looked up): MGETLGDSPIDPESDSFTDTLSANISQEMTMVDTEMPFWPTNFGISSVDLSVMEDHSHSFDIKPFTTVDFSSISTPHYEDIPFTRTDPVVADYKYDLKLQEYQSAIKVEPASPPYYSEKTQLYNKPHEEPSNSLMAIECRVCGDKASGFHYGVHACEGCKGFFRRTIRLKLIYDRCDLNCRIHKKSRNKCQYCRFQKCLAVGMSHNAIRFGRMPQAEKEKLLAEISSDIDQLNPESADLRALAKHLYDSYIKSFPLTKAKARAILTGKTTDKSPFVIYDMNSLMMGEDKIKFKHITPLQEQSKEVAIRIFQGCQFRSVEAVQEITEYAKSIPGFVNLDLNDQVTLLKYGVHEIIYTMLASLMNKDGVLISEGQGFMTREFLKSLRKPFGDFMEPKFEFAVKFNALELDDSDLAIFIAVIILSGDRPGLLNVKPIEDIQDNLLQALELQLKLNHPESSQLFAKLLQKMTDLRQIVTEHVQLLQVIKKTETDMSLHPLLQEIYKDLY
SRC3 TRFRET art: TR-FRET detection interference compounds, artefact control for PPARgamma SRC-3 recruitment agonists, biochemical, TR-FRET ratio | TR-FRET artefact counter-screen, PPARgamma/SRC-3 format; active compounds read high | TR-FRET ratio at 8 µM | 99,000 compounds, 0.39% hits
PPARg SRC-2 ag: agonists of PPARg-SRC-2 recruitment, primary screen, biochemical, HTS | Peroxisome proliferator-activated receptor gamma (Homo sapiens), P37231 | PPARgamma LBD-SRC-2 recruitment | activation, % at 8 µM | 200,000 compounds, 0.34% hits; in the data active = activation above about 22%;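 also: 0% = vehicle and 100% = reference agonist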
PPARg SRC3 recr: PPARgamma agonists recruiting SRC-3 coactivator, primary screen, biochemical | Peroxisome proliferator-activated receptor gamma (Homo sapiens), P37231 | biochemical PPARgamma/SRC-3 coactivator recruitment assay | activation, % at 8 µM | 200,000 compounds, 0.26% hits | AID 731, 2007; in the data active = activation above about 23%;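 also: 0% = DMSO and 100% = reference agonist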
SRC1 TRFRET art: TR-FRET detection interference compounds, primary screen, artefact control for PPARgamma SRC-1 recruitment agonists, biochemical, TR-FRET emission ratio; TR-FRET detection artefact counter-screen; active compounds read high; TR-FRET ratio at 8 µM; 99,000 compounds, 0.34% hits; in the data active = TR-FRET ratio above about 2300
TR-FRET SRC-2 ct: TR-FRET signal artefacts, primary screen, artefact control for PPARgamma SRC-2 agonist project, biochemical. TR-FRET artefact counter-screen; active compounds read high. TR-FRET ratio at 8 µM. 200,000 compounds, 0.4% hits. AID 1049, 2008
An asterisk follows results filed as active; . = not tested or not shown. Rule as the data show it, unless noted: active = TR-FRET ratio above about 2000; inactive = the rest.

SMILES	PPARg SRC-1 ag	SRC3 TRFRET art	PPARg SRC-2 ag	PPARg SRC3 recr	SRC1 TRFRET art	TR-FRET SRC-2 ct
CCOCCn1c(=NC(=O)c2cc(Cl)sc2Cl)sc2cc(S(N)(=O)=O)ccc21	7	4758*	-2	30*	1763	1600
COc1ccccc1/C=C/C(=O)NNC(=O)c1cccs1	6	1499	3	4	1859	1500
Cc1cccc(NC(=O)CSc2c3c(nc4ccccc24)CCC3)n1	-3	1583	7	5	1807	1518
CN(C)c1ccc(/C=C/c2cc[n+](C)cc2)cc1	9	.	4	8	.	1364
O=C(Nc1ccc([N+](=O)[O-])cc1)/C(=C/c1cccc([N+](=O)[O-])c1)NC(=O)C1CCCCC1	-1	.	24*	8	.	1705
COC(=O)c1c(NC(NC(=O)c2ccccc2)(C(F)(F)F)C(F)(F)F)sc2c1CCN(C)C2	10	1622	8	0	2058	1983*
O=C(CCCCCn1c(=S)[nH]c2ccc(N3CCOCC3)cc2c1=O)NCc1ccc(Cl)cc1	5	2786*	6	8	2133	1687
O=C(O)CSc1nc(-c2ccccc2)nc2c1oc1ccccc12	8	.	3	12	.	1647
O=S(=O)(c1ccccc1)N1CCN(c2nc(-c3cccs3)nc3ccccc23)CC1	2	1537	6	0	1800	1678
COc1ccc2nc(SCC(=O)Nc3nccs3)[nH]c2c1	9	1593	15	9	1829	1662
Cc1ccc(/C(O)=C2\C(=O)C(=O)N(c3cc(C)on3)C2c2cccc(Cl)c2)cc1 (stereo unspecified)	15	.	3	11	.	1632
O=C(Nc1cccc(NS(=O)(=O)c2ccc(S(=O)(=O)NC3CC3)cc2)c1)c1ccccn1	23*	.	7	-2	.	1559
CCOC(=O)Cn1c(=NC(=O)c2cc(-c3cccs3)nc3ccccc23)sc2cc(S(N)(=O)=O)ccc21	11	2342*	7	6	1942	1552
O=C(Nc1ccc2c(c1)OCCO2)c1cc2sccc2n1Cc1ccccc1	4	.	7	2	.	1989*
Cc1cc2nc(-c3ccc(SCC(=O)N4CCc5ccccc54)nc3)[nH]c2cc1C	0	.	-1	8	.	2115*
CCc1cc(SC#N)ccc1N	5	1646	5	1	1810	1693
O=C(O)c1cccnc1SCc1cccc(Cl)c1	7	1623	-5	2	1945	1588
COc1cccc(NC(=O)Cc2nc(-c3ccccc3)sc2-c2ccc(C)cc2)c1	2	3358*	-6	3	3241*	2590*
CC(C)(C)C1CCc2c(sc(NC(=O)CSc3nnc(-c4ccccc4)o3)c2C#N)C1 (stereo unspecified)	3	1823	-2	4	2157	1982*
NS(=O)(=O)c1ccc(NC(=S)NCc2ccc(Cl)cc2)cc1	-3	.	4	30*	.	1569
CCN1/C(=C/c2ccc3cc(C)ccc3[n+]2C)Sc2ccc3sccc3c21	96*	2512*	53*	46*	3458*	2435*
COC(=O)c1ccc(C(=O)OC)c(NC(=O)C(C)(C)C)c1	46*	1496	9	0	3181*	1765
CC(=O)c1sc(NC(=O)c2ccco2)nc1-c1ccccc1	6	.	6	8	.	1647
COc1ccc([N+](=O)[O-])cc1NC(=O)C(C)OC(=O)c1ccccn1 (stereo unspecified)	0	1752	3	1	1967	1553
CN(C)S(=O)(=O)c1ccc(C(=O)Nc2nc(-c3cccs3)cs2)cc1	-5	.	-3	-1	.	1736
SMILES	PPARg SRC-1 ag	SRC3 TRFRET art	PPARg SRC-2 ag	PPARg SRC3 recr	SRC1 TRFRET art	TR-FRET SRC-2 ct
COc1ccc(OCC(=O)NNC(=O)CCc2ccccc2)cc1	-11	1553	-2	-3	1505	1544
CN(Cc1ccccc1)S(=O)(=O)c1ccc(Cl)nc1	6	.	3	12	.	1574
CCOc1ccccc1-n1c(C)nc2cc(C(=O)O)ccc21	8	1625	-3	5	2322*	1695
COc1ccc(C2=NN(c3nc(-c4ccccc4)c(CC(=O)O)s3)C(c3ccco3)C2)cc1 (stereo unspecified)	7	2153*	1	14	2061	1644
CSc1nc(SCC(=O)NCc2ccco2)c2c3c(sc2n1)COC(C)(C)C3	6	1689	4	-2	2101	1380
CCC(C)[C@H](N)c1cn([C@@H](CCCCN)C(=O)N2CCNCC2)nn1 (stereo partly specified)	5	1674	11	1	1825	1601
COc1ccc(C(=O)Nc2scc(-c3ccc(Cl)cc3Cl)c2C(N)=O)cc1	3	.	1	3	.	1986*
CC(=O)c1sc(NC(=O)c2ccc(C)c(C)c2)nc1C	-4	1583	-4	-1	1400	1603
O=C(NCCCCCCNC(=O)c1ccc(Br)s1)c1ccc(Br)s1	-9	.	5	1	.	2455*
Cc1cc(C)cc(N(C(=O)c2sc(C)nc2C)C(C(=O)NC(C)(C)C)c2ccncc2)c1 (stereo unspecified)	8	1807	-3	3	1610	1766
O=C(N/N=C1/CC2C=CCC12)c1ccco1 (stereo unspecified)	12	1574	12	5	2107	1600
CCS(=O)(=O)N1CCN(c2nc(-c3ccccc3)cs2)CC1	9	2121*	5	10	1774	1453
CC(=O)N1CCN(c2ccc(NC(=O)/C=C/c3ccccc3)cc2)CC1	9	1652	24*	5	2020	1649
CCCNC(=O)C(CC)NS(=O)(=O)c1ccc(OC)cc1 (stereo unspecified)	7	.	13	44*	.	1497
CC(C)(C)SCCNC(=O)c1ccc(Cl)c([N+](=O)[O-])c1	-2	1433	3	-1	1499	1459
COc1ccc(-c2noc(-c3ccc(Br)o3)n2)cc1OC	6	.	-1	36*	.	1607
CCOC(=O)c1sc(=NC(=O)c2ccc(OC)c(OC)c2)n(C)c1C	80*	.	4	1	.	1525
CCOc1ccccc1CNCc1ccc(F)cc1	7	1541	6	0	1876	1590
COc1ccc2cc(C(=O)C3CCCN(C(=O)Cc4c(C)noc4C)C3)ccc2c1 (stereo unspecified)	-1	1408	7	0	1673	1586
Cn1c2ccccc2c2cc(C(=O)OCC(=O)N3CC(=O)Nc4ccccc43)sc21	1	.	2	1	.	2536*
CCn1c(C)cc(/C=C2\NC(=O)N(CC(=O)Nc3ccc(F)cc3)C2=O)c1C	10	1608	13	5	2342*	1533
